The results in this text go back to PubChem BioAssay (EPA / NIEHS).

Assay [1] addresses bovine Gamma-Aminobutyric Acid Type A Receptor BDZ, alpha 5 site (GABARa5), GABRA5 (gene 523515) (UniProt Q08E50). The assay can be described thus: NVS_LGIC_bGABARa5: NovaScreen (NVS) Ligand-Gated Ion Channel Assay for bovine Gamma-Aminobutyric Acid Type A Receptor BDZ, alpha 5 site (GABARa5) (AID 2283323). The gist of the method: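 Radioligand competitive displacement binding on bovine hippocampal membranes, read 1 hr after dosing by filter-based scintillation counting. Primary screen at 25 uM in duplicate; actives (e.g. ≥30% inhibition) then run in concentration-response up to 50 uM.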

Assay [2] addresses rat Serotonin, 5-Hydroxytryptamine Receptor (5HT), Non-Selective Binding, Htr1a (gene 24473) (UniProt P19327). Briefly: NVS_GPCR_r5HT_NonSelective: NovaScreen (NVS) G Protein-Coupled Receptor Assay for rat Serotonin, 5-Hydroxytryptamine Receptor (5HT), Non-Selective Binding (AID 2283295). The gist of the method: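 Radioligand displacement on rat cortical membranes, 1 h incubation, filter-based scintillation counting. Primary duplicates at 25 uM, actives retested in concentration series; loss of signal fitted against DMSO as baseline.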

The target of assay [3] is rat Adrenergic, Alpha 1A Receptor (Adra1A), Adra1a (gene 29412) (UniProt P43140). The assay can be described thus: NVS_GPCR_rAdra1A: NovaScreen (NVS) G Protein-Coupled Receptor Assay for rat Adrenergic, Alpha 1A Receptor (Adra1A) (AID 2283296). In short, it runs like this:
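Rat cortical membranes pretreated with chlorethyl clonidine; competitive radioligand displacement, 1 h. Filter-based scintillation counting. Primary screen in duplicate at 25 uM, actives followed in concentration series.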

Assay [4] deals with rat Adrenergic, Alpha 1B Receptor (Adra1B), gene 24173. Briefly: NVS_GPCR_rAdra1B: NovaScreen (NVS) G Protein-Coupled Receptor Assay for rat Adrenergic, Alpha 1B Receptor (Adra1B) (AID 2283297). The gist of the method:
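Rat liver membranes, radioligand displacement with filter-based scintillation detection, 1 h incubation. Primary screen in duplicate at 25 uM; actives retested in concentration series; activity relative to DMSO.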

A further assay concerns the target Adra2b (gene 24174) (UniProt P19328). The assay can be described thus: NVS_GPCR_rmAdra2B: NovaScreen (NVS) G Protein-Coupled Receptor Assay for hybird cells Adrenergic, Alpha 2B Receptor (Adra2B) (AID 2283306). The gist of the method: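 Radioligand filter-binding assay on membrane proteins from neuroglioma/blastoma hybrid cells (rodent), 1 h after dosing; scintillation counting, loss of signal vs DMSO. Primary screen in duplicate at 25 uM, actives then run in concentration series.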

The target of assay [5] is rat Neurokinin-1 Receptor (NK1), Tacr1 (gene 24807) (UniProt P14600). The assay can be described thus: NVS_GPCR_rNK1: NovaScreen (NVS) G Protein-Coupled Receptor Assay for rat Neurokinin-1 Receptor (NK1) (AID 2283309). In short, it runs like this:
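Rat submaxillary gland membranes; radioligand displacement read by filter-based scintillation counting after 1 h. Primary screen in duplicate at 25 uM; actives retested in concentration series; loss of binding fitted versus DMSO.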

Assay [6] has as its target rat Opioid Receptor, Non-selective Sodium (Na+) Binding, Oprm1 (gene 25601) (UniProt P33535). The assay can be described thus: NVS_GPCR_rOpiate_NonSelectiveNa: NovaScreen (NVS) G Protein-Coupled Receptor Assay for rat Opioid Receptor, Non-selective Sodium (Na+) Binding (AID 2283311). The gist of the method:
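Rat forebrain membranes, radioligand displacement with filter scintillation counting, 1.5 h incubation. Screened in duplicate at 25 µM; hits then run in concentration-response up to 50 µM; loss of binding fitted versus DMSO.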

Assay [7] concerns the target rat Opioid Receptor, Non-selective Binding, Oprm1 (gene 25601) (UniProt P33535). Briefly: NVS_GPCR_rOpiate_NonSelective: NovaScreen (NVS) G Protein-Coupled Receptor Assay for rat Opioid Receptor, Non-selective Binding (AID 2283318). In short, it runs like this:
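Rat forebrain membranes, cell-free radioligand binding with filter-based scintillation counting, read 1.5 h after dosing. Primary screen in duplicate at 25 uM; actives retested in concentration series. Loss of signal versus DMSO baseline scored.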

Assay [8] concerns the target Sodium channel protein type 1 subunit alpha (Rattus norvegicus) (UniProt P04774). The assay can be described thus: NVS_IC_rNaCh_site2: NovaScreen (NVS) Ion Channel Assay for rat Sodium Channel, Site 2 (NaCh) (AID 2283322).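 Also: hit means loss of radioligand binding signal relative to DMSO so AC50 marks displacement.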 In short, it runs like this: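 Membranes: rat forebrain. Format: competitive radioligand displacement, filter separation, scintillation readout, 1 h exposure. Primary screen in duplicate at 25 uM; actives retested in concentration series.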

Assay [9] has as its target rat Adrenergic Receptor, Beta (Adrb), Non-selective Binding, Adrb1 (gene 24925) (UniProt P18090). The assay can be described thus: NVS_GPCR_rAdrb_NonSelective: NovaScreen (NVS) G Protein-Coupled Receptor Assay for rat Adrenergic Receptor, Beta (Adrb), Non-selective Binding (AID 2283298). In short, it runs like this: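 Non-selective beta-adrenergic radioligand binding in rat cortical membranes, 1 h incubation, filter-based scintillation read-out. Primary screen 25 uM in duplicate; hits retested in concentration-response up to 50 uM, DMSO baseline.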

Assay [10] has as its target rat Histamine Receptor (H3), Hrh3 (gene 85268) (UniProt Q9QYN8). Briefly: NVS_GPCR_rH3: NovaScreen (NVS) G Protein-Coupled Receptor Assay for rat Histamine Receptor (H3) (AID 2283303). In short, it runs like this: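 Rat forebrain membranes incubated 1 h with compound; radioligand displacement measured by filter-based scintillation counting. Single-concentration duplicates at 25 µM, then concentration-response up to 50 µM, relative to DMSO.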

In assay [11] the target is rat Neurokinin-3 Receptor (NK3), Tacr3 (gene 24808) (UniProt P16177). The assay can be described thus: NVS_GPCR_rNK3: NovaScreen (NVS) G Protein-Coupled Receptor Assay for rat Neurokinin-3 Receptor (NK3) (AID 2283310). In short, it runs like this: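 Rat cortical membranes; radioligand binding with filtration and scintillation counting, 2 h after dosing. Primary screen in duplicate at 25 uM, then concentration-response up to 50 uM; loss of binding signal relative to DMSO.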

For assay [12], the target named is rat Somatostatin Receptor (SST), Sstr1 (gene 25033) (UniProt P28646). The assay can be described thus: NVS_GPCR_rSST: NovaScreen (NVS) G Protein-Coupled Receptor Assay for rat Somatostatin Receptor (SST) (AID 2283314). The gist of the method:
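Rat forebrain membranes; radioligand displacement read by filter-based scintillation counting 1 h after dosing. Primary screen in duplicate at 25 uM. Actives (e.g., 30% inhibition) were rerun as concentration-response to 50 uM max and fitted against DMSO.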

Assay [13] concerns the target rat Neonicotinoid receptor (NNR), Chrna7 (gene 25302) (UniProt Q05941). The assay can be described thus: NVS_LGIC_rNNR_BungSens: NovaScreen (NVS) Ligand-Gated Ion Channel Assay for rat Neonicotinoid receptor (NNR) (AID 2283315). The gist of the method: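 Radioligand displacement binding on rat cortical membranes, 2.5 h incubation, filtration and scintillation counting. Loss of specific binding fitted relative to DMSO.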

The nature of assay [14]: NVS_IC_rCaDHPRCh_L: NovaScreen (NVS) Ion Channel Assay for rat Calcium Channel, Type L, Dihydropyridine Site (CaDHPRCh_L) (AID 2283320). The gist of the method:
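Radioligand binding to dihydropyridine site on rat cortical membranes, filter-based scintillation counting, 1 h after dosing. Screened in duplicate at 25 uM; actives rerun in concentration-response up to 50 uM. Loss of signal versus DMSO baseline.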

Assay [15] deals with rat Vasopressin 1 Receptor (V1), Avpr1a (gene 25107) (UniProt P30560). Briefly: NVS_GPCR_rV1: NovaScreen (NVS) G Protein-Coupled Receptor Assay for rat Vasopressin 1 Receptor (V1) (AID 2283316). In short, it runs like this: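 Radioligand binding on rat liver membranes, 1.5 h incubation, filter-based scintillation counting. Single 25 uM screen in duplicate; chemicals meeting threshold (e.g. 30% inhibition) run in concentration-response up to 50 uM.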
rat Vasopressin 1 Receptor (V1), Avpr1a (gene 25107), sequence (P30560 whole entry, looked up): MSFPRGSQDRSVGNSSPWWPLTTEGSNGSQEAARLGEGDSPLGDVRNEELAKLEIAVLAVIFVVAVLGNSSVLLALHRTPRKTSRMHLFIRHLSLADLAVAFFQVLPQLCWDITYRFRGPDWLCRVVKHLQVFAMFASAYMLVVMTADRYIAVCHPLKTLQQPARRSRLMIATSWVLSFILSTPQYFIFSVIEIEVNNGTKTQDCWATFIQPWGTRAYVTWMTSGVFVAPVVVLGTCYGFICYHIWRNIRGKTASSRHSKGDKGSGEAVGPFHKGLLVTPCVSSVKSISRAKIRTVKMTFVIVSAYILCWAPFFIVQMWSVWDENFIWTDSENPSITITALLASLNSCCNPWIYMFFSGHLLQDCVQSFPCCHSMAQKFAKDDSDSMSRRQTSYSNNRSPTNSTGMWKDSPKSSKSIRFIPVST

Assay [16] addresses rat Gamma-Aminobutyric Acid Type B Receptor (GABBR), Gabbr1 (gene 81657) (UniProt Q9Z0U4). Briefly: NVS_GPCR_rGABBR: NovaScreen (NVS) G Protein-Coupled Receptor Assay for rat Gamma-Aminobutyric Acid Type B Receptor (GABBR) (AID 2283301). In short, it runs like this: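 Radioligand displacement on rat cortical membranes, 1 h, filter-based scintillation counting. Primary screen at 25 uM in duplicate; compounds passing threshold re-tested in concentration-response up to 50 uM; loss of binding fitted against DMSO.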

Assay [17] deals with Metabotropic glutamate receptor 1 (Rattus norvegicus) (UniProt P23385). The assay can be described thus: NVS_GPCR_rmMGluR1: NovaScreen (NVS) G Protein-Coupled Receptor Assay for rat Glutamate Metabotropic Receptor 1 (MGluR1) (AID 2283305). In short, it runs like this: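 Rat cerebellum membrane preparation, radioligand displacement binding read by filter-based scintillation counting 1 hour after dosing. Initial duplicate single-point screen at 25 uM, then concentration-response up to 50 uM; loss of signal versus DMSO baseline scored.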

The AC50 is the midpoint of the concentration-response curve, whichever way the signal moves.

Structures are written as SMILES. Inconclusive results are not listed. Active and inactive are the calls of the source. The calls were made as follows: active = hit-call score of the fitted dose curve at least 0.9, where 1 is the maximum; inconclusive = response in the unintended direction; inactive = score below 0.9.

rat Neurokinin-1 Receptor (NK1), Tacr1 (gene 24807), sequence (P14600 whole entry, looked up): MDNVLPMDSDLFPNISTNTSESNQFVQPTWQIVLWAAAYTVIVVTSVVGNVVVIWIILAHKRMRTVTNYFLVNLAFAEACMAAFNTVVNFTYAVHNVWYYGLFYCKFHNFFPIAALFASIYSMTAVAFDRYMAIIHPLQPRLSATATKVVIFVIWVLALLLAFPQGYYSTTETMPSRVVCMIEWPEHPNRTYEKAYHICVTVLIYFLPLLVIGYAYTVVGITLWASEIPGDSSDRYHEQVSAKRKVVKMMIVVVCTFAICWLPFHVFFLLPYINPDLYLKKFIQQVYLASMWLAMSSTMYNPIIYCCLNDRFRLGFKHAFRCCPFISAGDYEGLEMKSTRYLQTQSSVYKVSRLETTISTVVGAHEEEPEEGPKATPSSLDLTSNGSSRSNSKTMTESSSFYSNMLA
rat Neonicotinoid receptor (NNR), Chrna7 (gene 25302), sequence (Q05941 whole entry, looked up): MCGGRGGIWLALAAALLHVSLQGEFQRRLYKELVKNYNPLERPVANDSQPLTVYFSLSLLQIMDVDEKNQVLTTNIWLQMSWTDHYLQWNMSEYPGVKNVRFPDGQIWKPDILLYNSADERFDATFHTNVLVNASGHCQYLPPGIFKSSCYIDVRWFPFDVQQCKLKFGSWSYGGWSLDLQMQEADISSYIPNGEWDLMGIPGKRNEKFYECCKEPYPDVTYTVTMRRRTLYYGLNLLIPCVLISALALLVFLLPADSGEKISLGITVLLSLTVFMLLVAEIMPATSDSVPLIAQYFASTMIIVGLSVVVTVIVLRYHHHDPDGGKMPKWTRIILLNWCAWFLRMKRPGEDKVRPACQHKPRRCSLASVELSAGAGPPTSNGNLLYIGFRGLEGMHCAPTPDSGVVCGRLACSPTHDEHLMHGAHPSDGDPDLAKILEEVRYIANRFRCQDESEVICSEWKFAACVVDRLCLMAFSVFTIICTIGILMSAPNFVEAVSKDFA
rat Somatostatin Receptor (SST), Sstr1 (gene 25033), sequence (P28646 whole entry, looked up): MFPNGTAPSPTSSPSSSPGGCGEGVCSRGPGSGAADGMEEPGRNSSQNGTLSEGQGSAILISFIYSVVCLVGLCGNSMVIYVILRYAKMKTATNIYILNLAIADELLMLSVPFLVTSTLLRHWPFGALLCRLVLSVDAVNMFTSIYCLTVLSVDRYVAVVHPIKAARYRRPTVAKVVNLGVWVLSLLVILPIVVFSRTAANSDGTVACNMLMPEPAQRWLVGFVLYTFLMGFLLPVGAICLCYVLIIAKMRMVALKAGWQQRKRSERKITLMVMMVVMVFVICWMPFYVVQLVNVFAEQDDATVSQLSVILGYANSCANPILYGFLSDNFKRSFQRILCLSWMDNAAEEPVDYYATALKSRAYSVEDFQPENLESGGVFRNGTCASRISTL
rat Serotonin, 5-Hydroxytryptamine Receptor (5HT), Non-Selective Binding, Htr1a (gene 24473), sequence (P19327 whole entry, looked up): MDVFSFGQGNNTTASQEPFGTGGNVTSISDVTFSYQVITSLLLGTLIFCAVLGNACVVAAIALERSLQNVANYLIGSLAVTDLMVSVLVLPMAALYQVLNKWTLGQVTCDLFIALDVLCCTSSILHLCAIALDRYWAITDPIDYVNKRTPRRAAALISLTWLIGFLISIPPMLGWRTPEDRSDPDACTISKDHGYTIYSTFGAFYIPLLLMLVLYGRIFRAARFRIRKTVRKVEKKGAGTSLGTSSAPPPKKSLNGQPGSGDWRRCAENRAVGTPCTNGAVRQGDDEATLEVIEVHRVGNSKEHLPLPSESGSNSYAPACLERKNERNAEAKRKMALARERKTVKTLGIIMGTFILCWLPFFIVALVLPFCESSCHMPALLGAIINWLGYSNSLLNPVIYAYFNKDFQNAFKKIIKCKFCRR
rat Adrenergic, Alpha 1A Receptor (Adra1A), Adra1a (gene 29412), sequence (P43140 whole entry, looked up): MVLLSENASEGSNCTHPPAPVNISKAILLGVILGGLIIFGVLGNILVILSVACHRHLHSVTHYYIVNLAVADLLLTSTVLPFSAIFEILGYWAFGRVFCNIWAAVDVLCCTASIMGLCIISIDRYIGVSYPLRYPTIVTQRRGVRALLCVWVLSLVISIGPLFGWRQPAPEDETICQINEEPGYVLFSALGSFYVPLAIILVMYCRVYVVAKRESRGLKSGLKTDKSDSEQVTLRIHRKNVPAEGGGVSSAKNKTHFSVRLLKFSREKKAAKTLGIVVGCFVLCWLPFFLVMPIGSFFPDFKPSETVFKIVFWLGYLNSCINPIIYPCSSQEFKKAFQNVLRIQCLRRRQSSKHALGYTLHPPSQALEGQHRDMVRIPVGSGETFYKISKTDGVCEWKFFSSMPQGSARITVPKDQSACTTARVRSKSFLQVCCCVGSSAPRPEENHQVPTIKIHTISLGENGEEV
rat Opioid Receptor, Non-selective Sodium (Na+) Binding, Oprm1 (gene 25601), sequence (P33535 whole entry, looked up): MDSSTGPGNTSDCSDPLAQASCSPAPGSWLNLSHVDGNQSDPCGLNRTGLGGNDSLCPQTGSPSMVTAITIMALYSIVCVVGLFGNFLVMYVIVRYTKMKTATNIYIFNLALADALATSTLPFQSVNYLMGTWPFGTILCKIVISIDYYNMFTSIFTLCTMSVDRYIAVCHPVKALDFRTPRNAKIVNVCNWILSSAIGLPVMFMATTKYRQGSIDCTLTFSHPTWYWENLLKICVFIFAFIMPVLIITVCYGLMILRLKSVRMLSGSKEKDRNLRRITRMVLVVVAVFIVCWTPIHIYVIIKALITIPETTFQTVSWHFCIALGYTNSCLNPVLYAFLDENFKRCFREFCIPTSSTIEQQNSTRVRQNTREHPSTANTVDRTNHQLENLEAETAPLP
rat Opioid Receptor, Non-selective Binding, Oprm1 (gene 25601), sequence (P33535 whole entry, looked up): as above
Adra2b (gene 24174), sequence (P19328 whole entry, looked up): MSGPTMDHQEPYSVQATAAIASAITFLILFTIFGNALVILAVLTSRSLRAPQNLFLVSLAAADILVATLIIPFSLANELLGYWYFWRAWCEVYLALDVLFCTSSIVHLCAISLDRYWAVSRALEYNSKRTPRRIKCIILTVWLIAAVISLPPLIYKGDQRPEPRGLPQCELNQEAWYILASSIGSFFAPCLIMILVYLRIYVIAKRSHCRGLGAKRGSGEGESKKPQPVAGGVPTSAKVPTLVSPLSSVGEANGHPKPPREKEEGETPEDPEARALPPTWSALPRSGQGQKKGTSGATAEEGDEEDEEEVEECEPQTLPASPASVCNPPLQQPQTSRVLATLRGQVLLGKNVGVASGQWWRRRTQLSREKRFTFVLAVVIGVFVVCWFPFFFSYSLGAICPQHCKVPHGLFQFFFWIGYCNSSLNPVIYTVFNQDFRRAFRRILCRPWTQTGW
rat Adrenergic Receptor, Beta (Adrb), Non-selective Binding, Adrb1 (gene 24925), sequence (P18090 whole entry, looked up): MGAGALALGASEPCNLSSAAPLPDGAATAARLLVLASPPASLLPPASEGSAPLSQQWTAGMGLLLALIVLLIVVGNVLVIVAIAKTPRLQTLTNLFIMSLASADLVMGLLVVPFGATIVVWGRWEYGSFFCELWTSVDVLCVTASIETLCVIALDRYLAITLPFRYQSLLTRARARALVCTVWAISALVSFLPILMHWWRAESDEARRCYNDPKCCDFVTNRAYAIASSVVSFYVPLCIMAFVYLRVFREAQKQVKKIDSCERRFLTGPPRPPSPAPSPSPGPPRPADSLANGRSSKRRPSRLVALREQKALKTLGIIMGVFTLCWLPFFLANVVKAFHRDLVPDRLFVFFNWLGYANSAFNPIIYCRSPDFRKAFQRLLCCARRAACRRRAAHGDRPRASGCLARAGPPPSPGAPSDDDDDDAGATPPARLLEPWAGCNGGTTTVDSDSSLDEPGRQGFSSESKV
rat Histamine Receptor (H3), Hrh3 (gene 85268), sequence (Q9QYN8 whole entry, looked up): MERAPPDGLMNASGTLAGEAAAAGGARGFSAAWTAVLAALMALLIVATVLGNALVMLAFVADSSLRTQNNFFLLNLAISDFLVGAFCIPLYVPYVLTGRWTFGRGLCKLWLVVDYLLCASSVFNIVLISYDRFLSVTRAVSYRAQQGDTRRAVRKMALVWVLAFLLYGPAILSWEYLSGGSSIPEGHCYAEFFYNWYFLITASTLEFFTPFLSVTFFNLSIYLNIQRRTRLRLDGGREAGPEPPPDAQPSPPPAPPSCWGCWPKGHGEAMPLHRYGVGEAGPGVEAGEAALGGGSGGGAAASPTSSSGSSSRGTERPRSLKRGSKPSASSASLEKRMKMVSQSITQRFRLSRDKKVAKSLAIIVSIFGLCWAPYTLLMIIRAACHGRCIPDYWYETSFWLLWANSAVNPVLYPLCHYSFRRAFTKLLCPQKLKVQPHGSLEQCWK

Take `CC(C)(O)c1ccc(CNC(=O)c2cccnc2Oc2ccc3nonc3c2)cc1`: the compound was called inactive in [1].

Take `CCN(CC)C(=O)c1cc(S(=O)(=O)Cc2ccccc2)c(N2CCC(c3ccccc3)CC2)cc1N(CC)CCN(C)C`: the AC50 in [2] is 11.3 µM (active); in assay [3] it was 17.8 µM (active); in assay [4], 6.1 µM (active); in the assay with Adra2b (gene 24174), 7.81 µM (active); in assay [5], 23.4 µM (active); in assay [8] it was 0.419 µM (active). For the same compound, the compound was classed as inactive in assay [6] and in assay [7].

On to `CN(C)c1ccc(C(=C2C=CC(=[N+](C)C)C=C2)c2ccc(N(C)C)cc2)cc1`, for which the AC50 is 25 µM (active) in assay [2]; 20.9 µM (active) in assay [3]; 17.3 µM (active) in assay [9]; 23 µM (active) in [10]; 9.73 µM (active) with Adra2b (gene 24174); 15.6 µM (active) in assay [5]. Further, the half-maximal activity concentration (AC50) is 11.5 µM (active) in assay [11]; 9.72 µM (active) in assay [6]; 16.4 µM (active) in assay [13]; 2.21 µM (active) in assay [7]; 4.99 µM (active) in assay [14]; 0.263 µM (active) in assay [8]. Also, in assay [12], the call was inactive.

For the compound `c1ccc(C[n+]2cccc3ccccc32)cc1`, the AC50 in [3] was 11 µM (active); with Adra2b (gene 24174), 12.2 µM (active); in assay [13], 25 µM (active); in assay [7], 14.5 µM (active); in assay [8] it was 10.7 µM (active). For the same compound, the compound was called inactive in [10] and in assay [5].

Take `COc1ccc2cc(S(=O)(=O)N[C@H](CC(=O)N[C@H](Cc3ccc(CN4[C@H](C)CCC[C@@H]4C)cc3)C(=O)N(C)C(C)C)c3ccc4c(c3)OCO4)ccc2c1`: the compound was called inactive in [2], in assay [3], in assay [13] and in [15]. The AC50 in assay [4] was 23.9 µM (active); with Adra2b (gene 24174), 11.1 µM (active); in [5] it was 11.4 µM (active); in assay [11], 8.07 µM (active); in assay [6], 4.72 µM (active); in [12], 5.07 µM (active). The AC50 is 17.7 µM (active) in assay [7], 21.5 µM (active) in [14] and 5.03 µM (active) in assay [8].

On to `C[C@]12CC[C@@H]3c4ccc(O)cc4CC[C@H]3[C@@H]1CCC2=O`, for which the AC50 in assay [6] is 13.9 µM (active).

Turning to `CCCCCCCCN(C)CCCCCCCC`, the compound was classed as inactive in assay [9]. Besides, the half-maximal activity concentration (AC50) in assay [14] was 16.4 µM (active); in [8] it was 11.8 µM (active).

For `COc1cccc([C@H](O)C2CCN(CCc3ccc(F)cc3)CC2)c1OC`, the AC50 in [2] was 5.58 µM (active); in assay [4], 0.26 µM (active); with Adra2b (gene 24174), 1.85 µM (active); in assay [6], 15.7 µM (active); in assay [7], 6.91 µM (active); in assay [14], 25 µM (active). Also, the AC50 in [8] was 3.64 µM (active). Moreover, the compound was classed as inactive in [16].

As for `Cc1cc(F)ccc1-c1cc(N2CC[C@@H](O)[C@H]2CO)ncc1N(C)C(=O)C(C)(C)c1cc(C(F)(F)F)cc(C(F)(F)F)c1`, the AC50 in [17] was 8.39 µM (active); in assay [5], 0.274 µM (active); in [8] it was 5.99 µM (active). Further, in [6], the result was inactive.

On to `CC(C)(c1cc(Br)c(O)c(Br)c1)c1cc(Br)c(O)c(Br)c1`, for which, in [6], the outcome was inactive.

`NCc1cccc(C2CCN(C(=O)c3ccc(C#Cc4ccccc4F)o3)CC2)c1`: the AC50 in assay [2] is 14.8 µM (active); in assay [4], 25 µM (active); with Adra2b (gene 24174), 13.3 µM (active); in [6], 11.2 µM (active); in assay [12], 15 µM (active); in assay [7], 12.1 µM (active). The figures for the concentration at half-maximal activity (AC50) in [14] and in assay [8] were 21.1 µM (active) and 2.68 µM (active), respectively. Further, the outcome in assay [3] and in assay [15] was inactive.
